Assay results reported in ChEMBL document CHEMBL4513216, “Probing the Open Global Health Chemical Diversity Library for Multistage-Active Starting Points for Next-Generation Antimalarials” (ACS Infect Dis, 2020).
The campaign covered roughly 69,000 compounds. About 8,600 (12%) showed an effect of 50% or more. The sample as a whole holds a higher share of strong results than the screen did.

test system: Plasmodium berghei; test: Screen against P. berghei liver stage (PbLuc), transformed with Luciferase, at 10uM; type: functional, HepG2; settings: tested at 10 uM

| SMILES | INHIBITION |
| --- | --- |
| CSCc1noc(CNC(=O)C2CCN(C(=O)C3CCCC3)CC2)n1 | -26% |
| CCc1nnsc1C(=O)N1CCCN(Cc2ccc(C)cc2)CC1 | 29.4% |
| CC(C)CN1CCCn2nc(CNC(=O)CCN)cc2C1 | 16.6% |
| CCOc1ccc2ccccc2c1CNCC1CCS(=O)(=O)C1 (stereo unspecified) | 57.3% |
| O=C(O)c1cc2c(nc1NCC1CC1)CCN(C1CCOC1)CC2 (stereo unspecified) | 29.8% |
| COc1ccccc1CC1CCCN(C(=O)c2n[nH]c3c2CCC3)C1 (stereo unspecified) | 19% |
| Cn1cc(CN2CC[C@]3(C[C@H](OCc4ccccn4)CO3)C2)cn1 | 69.6% |
| O=C(C1CCCCN1Cc1nccn1CC(F)(F)F)N1CCCC1 (stereo unspecified) | 58.9% |
| CCS(=O)(=O)N1CCO[C@H]2[C@H](OCCCn3cccn3)CC[C@@H]21 | -0.182% |
| c1cnc(N2CCO[C@H]3CN(Cc4csnn4)C[C@H]32)nc1 | 42.7% |
| N#CC1(C(=O)N2CCOC(c3ccc(F)cc3)C2)CCCC1 (stereo unspecified) | 54.2% |
| COc1ccc(C(=O)COc2coc(CN3CCCCC3)cc2=O)cc1 | 44.9% |
| C[C@H]1C[C@H]2CN(C(=O)CCOc3ccccc3)CC[C@H]2O1 | 27.6% |
| COc1ccccc1CCNC(=O)N(C)C(C)CS(C)(=O)=O (stereo unspecified) | 38.7% |
| c1cc(CN2CCC(c3ccnc4nccn34)C2)ccn1 (stereo unspecified) | 35.7% |
| COc1ccc(C(=O)CCC(=O)NCc2c(C)noc2C)cc1F | 64.1% |
| COc1ccc(S(=O)(=O)N[C@H]2CN(C(C)=O)C[C@@H]2C(C)C)cc1F | 17.7% |
| Cc1cc(CN(C)C(=O)c2cccc(N3CCCS3(=O)=O)c2)no1 | 42% |
| CC(C)(C)NC(=O)C1CSCN1S(=O)(=O)c1ccccc1F (stereo unspecified) | 32.7% |
| CC(=O)Nc1nc2c(s1)C1(CCCC1)Nc1ccccc1S2 | 41.2% |
| CNC(=O)[C@H]1C[C@@H]2CN(S(=O)(=O)c3cccc(F)c3)C[C@@H]2N1C | -23.8% |
| CCC[C@H]1CN(Cc2cncn2C)C[C@@H]1NC(=O)C1(COC)CCC1 | 28% |

| SMILES | INHIBITION |
| --- | --- |
| Cc1noc([C@@H]2C[C@H]3OCC[C@H]3N(C(C)C)C2)n1 | -18.2% |
| COc1ccc(CNC(Cc2ccsc2)c2ccc(C)cn2)c(OC)c1 (stereo unspecified) | 68.4% |
| CC1CCN(CC(O)CNc2ccccn2)CC1 (stereo unspecified) | 1.62% |
| COC[C@]12COC[C@H]1CN(Cc1cc(OC)cc(OC)c1)C2 | 35.8% |
| C=C(C)COc1ccccc1CN1CCC(NC(C)=O)CC1 | 19.4% |
| CN1CCCC1c1cc2cccnc2n1Cc1ccc(F)cc1 (stereo unspecified) | 30.85% |
| Cn1cc(C2COC3(CCN(C(=O)c4ccc(F)cc4)CC3)C2)cn1 (stereo unspecified) | 18.2% |
| O=C(NCc1ccco1)[C@@H]1CCO[C@@H]2CCN(CC3CC3)C[C@@H]21 | 67.2% |
| Nc1c(C(=O)C2CCCN(C(=O)C3CC3)C2)cnn1-c1ccc(F)cc1 (stereo unspecified) | 38.9% |
| CNC(=O)[C@@H]1CC[C@@H]2[C@@H](CCN2Cc2ccccc2F)O1 | 0.804% |
| O=C(c1cc2ccccc2c(=O)[nH]1)N1CCN(CCO)CC1 | 2.32% |
| COc1ccc2cc(C(=O)NCCNc3ccc(C)nn3)[nH]c2c1 | -17.7% |
| CCS(=O)(=O)N1CCc2ccc(NC(=O)NC(C)(C)C)cc21 | 46.1% |
| O=C(c1sccc1C1CC1)N1CCN(CC(F)(F)F)CC1 | 27.6% |
| COc1ccc(CN2CCC(C(N)=O)CC2)cc1SC(F)(F)F | 52.2% |
| CCN(Cc1ccc2c(c1)OCO2)S(=O)(=O)N(C)C(C)C | -4.16% |
| COc1ccc(S(=O)(=O)NCc2cccnc2N(C)C)cc1 | 21.5% |
| c1cnn(CC2CCCCN2Cc2nc(-c3ccsc3)no2)c1 (stereo unspecified) | 0.914% |
| COc1ccc(CNC(=O)CCc2nnc3ccccn3c2=O)cc1 | 25.3% |
| CCCn1nccc1NC(=O)CN1CCC[C@H]1CO | -72.2% |
| N#Cc1ccc(S(=O)(=O)N2CSCC2C(=O)NCC(F)(F)F)cc1 (stereo unspecified) | -13.5% |
| Cc1nnc2n1CCN(C(=O)c1cnc(C3CC3)s1)C2 | 53.9% |

| SMILES | INHIBITION |
| --- | --- |
| O=C(NCCCO)NCCc1cc(F)ccc1F | 22.6% |
| CC(C)OCCN1CCN(C(C)c2nc(C3CC3)no2)CC1 (stereo unspecified) | 33.6% |
| CS(=O)(=O)c1ccc(CNc2nccc(C(F)(F)F)n2)cc1 | -33.9% |
| Cc1ccc2nnc(C(=O)NCCCn3cccn3)nc2c1 | 26.8% |
| CN(C)C(=O)CNC(=O)c1cc2ccccc2nc1N1CCCC1 | 42.3% |
| O=C(COCc1ccccc1Cl)N1CCN(c2ncccn2)CC1 | -133% |
| CCOCCN1CCN(C=C2NN=C(c3occc3C)O2)CC1 | 70.3% |
| CC(C)c1cc(NC(=O)CN2CCn3c(nnc3C3CC3)C2)on1 | 7.5% |
| c1csc(CN2CCO[C@@H]3CN(C4CCOCC4)C[C@@H]3C2)c1 | 64.4% |
| CC(C)c1cc(C(=O)N2CCC3(CCc4ccccc4C(=O)N3)C2)no1 (stereo unspecified) | 2.415% |
| CCS(=O)(=O)N1CCC[C@]2(C(=O)N(C)C)CN(c3ncccn3)C[C@@H]2C1 | -47.6% |
| COCc1ccccc1CNC(=O)CN1CCCC1c1noc(C)n1 (stereo unspecified) | -1.05% |
| CC(=O)N1CCCN(C(=O)NCCOc2ccc3c(c2)OCO3)CC1 | -31.8% |
| CCC(CO)Nc1nc(C(F)F)nc2ccccc12 (stereo unspecified) | 8.41% |
| Cc1noc([C@@]23CCO[C@@H]2CCN(C(=O)c2cc(C)c(C)s2)C3)n1 | 57.1% |
| FC(F)(F)Cn1ccnc1CNCC1CCCN1c1cccnn1 (stereo unspecified) | -2.53% |
| CC(C)n1cc(N2CC(C(=O)N3CCC(C(N)=O)CC3)CC2=O)cn1 (stereo unspecified) | -23.5% |
| CCN(CC)C(=O)c1ccc(Cl)c(NC(=O)c2cc[nH]n2)c1 | 9.41% |
| O=c1n(CCNCc2ccc3ccccc3c2)nc2ccccn12 | -23.4% |
| COc1ccc(CN2CCCC(N3CCCC3)C2)cc1Cn1cncn1 (stereo unspecified) | 34.1% |
| COc1ccc(CN2CCc3c(CNC(=O)CC#N)nn(C)c3C2)cc1 | 29.8% |
| Cc1cc(C)c(CNC(=O)NCCNc2cnccn2)c(=O)[nH]1 | 73% |
